Measured values: PubChem BioAssay (Tox21)
Several values for one entry are separate records, joined by “and”; a condition that tells them apart may be missing. Equal entries are not always repeated. Inconclusive results are not listed. Some compounds were tested as several samples or in several runs, with calls that do not always agree. Activity calls are given as the source filed them. Unless noted, calls follow the shape of the dose curve; as a rule, active = well fitted curve in the direction sought with a large enough effect in the repeat runs; inconclusive = weak or mixed curves; inactive = no such curve, though single readings can be large; an effect the other way counts as inactive or inconclusive.

Tests used:
[1] = target: Luciferin 4-monooxygenase (Photinus pyralis) (UniProt P08659); assay: qHTS assay to identify small molecule inhibitors of firefly luciferase (AID 1224835); also: nearly all actives have a fitted effect of over 25% in size; also: potency is read from the fitted curve at half-maximal effect
Procedure, shortened: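 Quantitative HTS format; KM concentrations of both substrates. Purified P. pyralis FLuc activity quantified from luminescence images.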

[2] = qHTS assay to identify small molecule agonists of the constitutive androstane receptor (CAR) signaling pathway - cell viability counter screen (AID 1224836); also: nearly all actives have a fitted effect of over 45% in size; also: potency is read from the fitted curve at half-maximal effect
Procedure, shortened: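 Using CellTiter-Fluor, viability of HepG2 cells harbouring hCAR and CYP2B6-2.2kb was measured following 23 h incubation with a 15-concentration compound series plus PK11195 (0.75 uM final).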

[3] = qHTS assay to identify small molecule antagonists of the constitutive androstane receptor (CAR) signaling pathway - cell viability counter screen (AID 1224837); also: nearly all actives have a fitted effect of over 45% in size; also: potency is read from the fitted curve at half-maximal effect
Procedure, shortened: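 Counter screen run in HepG2-CYP2B6-hCAR cells: 4 hr settle, compound titration (15 concentrations) with 50 nM CITCO, 23 hr at 37 C/5% CO2, CellTiter-Fluor fluorescence.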

[4] = target: Nuclear receptor subfamily 1 group I member 3 (Homo sapiens) (UniProt Q14994); assay: qHTS assay to identify small molecule antagonists of the constitutive androstane receptor (CAR) signaling pathway (AID 1224838);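 also: HepG2 cells stably expressing hCAR with CYP2B6 luciferase reporter stimulated by CITCO; nearly all actives have a fitted effect of over 40% in size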; also: potency is read from the fitted curve at half-maximal effect
Procedure, shortened: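 Cell line: HepG2 double-stable for hCAR and CYP2B6-2.2kb reporter. Agonist: CITCO, 50 nM final. Compounds: 15 concentrations, 24 h, 37 C. Detection: ONE-Glo luminescence.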

[5] = target: Nuclear receptor subfamily 1 group I member 3 (Homo sapiens) (UniProt Q14994); assay: qHTS assay to identify small molecule agonists of the constitutive androstane receptor (CAR) signaling pathway (AID 1224839); also: nearly all actives have a fitted effect of over 15% in size; also: potency is read from the fitted curve at half-maximal effect;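 as to activation: HepG2 cells stably carrying human CAR and a CYP2B6 luciferase reporter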
Procedure, shortened: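 Double-stable HepG2 cells (hCAR, CYP2B6-2.2kb) seeded 4 h before compound addition. Exposure 24 h with 0.75 uM PK11195 final. Luciferase detected by ONE-Glo.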

[6] = qHTS assay to identify small molecule antagonists of the estrogen related receptor signaling pathway with the pleiotropic PPARgamma coactivator (PGC) from Tox21 10K library (AID 1224841; call rule not given here; also: actives are mostly falling curves and most rising ones were filed inactive; nearly all actives have a fitted effect of over 50% in size)
Procedure, shortened: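 qHTS antagonist format: PGC/ERR cells, 2k/well, compound in DMSO by pin transfer after 6 h attachment, 18 h treatment at 37 C, One-Glo luminescence read at 30 min.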

[7] = qHTS assay to identify small molecule agonists of the estrogen related receptor signaling pathway with the pleiotropic PPARgamma coactivator (PGC) from Tox21 10K library (AID 1224842); also: nearly all actives have a fitted effect of over 15% in size
Procedure, shortened: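 PGC/ERR reporter cells (NTP line) were seeded 2,000 per well, rested 6 h at 37 C/5% CO2, then pin-dosed with compounds in DMSO for 18 h at 37 C; luciferase read by One-Glo luminescence after 30 min at room temperature.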

[8] = target: Thyrotropin receptor (Homo sapiens) (UniProt P16473); assay: qHTS assay to identify small molecule agonists of the thyroid stimulating hormone receptor (TSHR) signaling pathway (AID 1224843; calls by dose curve; also: nearly all actives have a fitted effect of over 45% in size)
Procedure, shortened: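 Cell line HEK293 with TSHR; density 800/well. Exposure 30 min RT. Readout HTRF cAMP (cAMP-d2/anti-cAMP-cryptate), 1 h RT before reading.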

[9] = qHTS assay to identify small molecule agonists of H2AX (AID 1224845; active = well fitted activation curve with a large enough effect in the signal ratio in the repeat runs, not every such curve was filed as active; the % refers to the signal ratio)
Procedure, shortened: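 Wild-type CHO-K1 cells plated overnight, then exposed 3 hr at 37C to compounds at 15 concentrations (0.76% DMSO). Lysed, then HTRF anti-pH2AX(S139)-cryptate/anti-H2AX-d2 detection after 24 hr at room temperature; emissions 665 and 620 nm.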

[10] = qHTS assay to identify small molecule agonists of H2AX - cell viability counter screen (AID 1224847; calls by dose curve; also: nearly all actives have a fitted effect of over 30% in size; also: potency is read from the fitted curve at half-maximal effect)
Procedure, shortened: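 Quantitative HTS viability measurement: CHO-K1 wild-type cells in serum (10% FBS) medium, short 3 hr drug exposure at 37C with 0.76% DMSO, CellTiter-Glo luminescent detection.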

[11] = qHTS assay to identify small molecule antagonists of the estrogen related receptor (ERR) signaling pathway from Tox21 library (AID 1224848); also: nearly all actives have a fitted effect of over 50% in size; also: potency is read from the fitted curve at half-maximal effect
Procedure, shortened: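 Screening used an ERR reporter line supplied by NTP, exposed for 18 h at 37 C to library compounds delivered in DMSO. Signal was luciferase luminescence developed with ONE-Glo at room temperature for 30 min.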

[12] = qHTS assay to identify small molecule agonists of the estrogen related receptor (ERR) signaling pathway from Tox21 library (AID 1224849; calls by dose curve; also: nearly all actives have a fitted effect of over 15% in size); details: ERR reporter cell line, ONE-Glo luciferase, 18 h; at 92.4 µM (top of the series) unless noted
Procedure, shortened: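 Screening used an NTP-provided ERR luciferase cell line. Compounds in DMSO were added 6 h after seeding and left 18 h at 37 C before a 30 min ONE-Glo step and luminescence reading.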

[13] = qHTS RealTime-Glo MT Cell Viability Assay in HepG2 cells - 24 hour (AID 1224867); also: nearly all actives have a fitted effect of over 50% in size; also: potency is read from the fitted curve at half-maximal effect
Procedure, shortened: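 Real-time, nonlytic viability: 600 HepG2 cells/well mixed with NanoLuc enzyme plus prosubstrate; 5 h settle, compound (DMSO) added by pintool; luminescence monitored over 40 h at 37 C.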

[14] = qHTS RealTime-Glo MT Cell Viability Assay in HEK293 cells - 32 hour (AID 1224868); also: nearly all actives have a fitted effect of over 50% in size; also: potency is read from the fitted curve at half-maximal effect
Procedure, shortened: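 Cells + reagent dispensed (600 cells/well, HEK293) → 5 h at 37 C/5% CO2 → 23 nL compound in DMSO pinned → 40 h at 37 C → luminescence read at 0, 8, 16, 24, 32, 40 h.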

[15] = A CellTox Green Cytotoxicity Assay to monitor cytotoxicity in HEK293 cells - 0 hour (AID 1224869); also: nearly all actives have a fitted effect of over 50% in size
Procedure, shortened: (§1)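 Fluorescence intensity, read at 0, 8, 16, 24, 32 and 40 h of compound treatment, reflected dye binding to DNA of dead HEK293 cells; compounds (23 nL, DMSO) were added 5 h after plating cells with reagent.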

[16] = qHTS RealTime-Glo MT Cell Viability Assay in HepG2 cells - 40 hour (AID 1224870); also: nearly all actives have a fitted effect of over 50% in size; also: potency is read from the fitted curve at half-maximal effect
Procedure, shortened: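 HepG2 cells mixed with RealTime-Glo MT reagents (NanoLuc plus cell-permeant prosubstrate) were seeded at 600 cells/well, incubated 5 h at 37 C/5% CO2, then pinned with compounds in DMSO; nonlytic luminescence tracked viability during 40 h treatment.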

[17] = A CellTox Green Cytotoxicity Assay to monitor cytotoxicity in HEK293 cells - 40 hour (AID 1224871); also: nearly all actives have a fitted effect of over 45% in size; also: potency is read from the fitted curve at half-maximal effect
Procedure, shortened: as §1

[18] = qHTS assay to identify small molecule antagonists of the estrogen related receptor signaling pathway with the pleiotropic PPARgamma coactivator (PGC) from Tox21 10K library - cell viability counter screen (AID 1224840; active = well fitted cell-killing curve with a large enough effect in the repeat runs, not every such curve was filed as active; also: nearly all actives have a fitted effect of over 40% in size)
Procedure, shortened: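 Following seeding of 2,000 PGC/ERR cells/well and 6 hours' incubation, test compounds were delivered in DMSO. The plates then sat 17.5 hours at 37 C before a fluorogenic live-cell protease reagent (CellTiter-Fluor) was read after 30 min.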

[19] = qHTS assay to identify small molecule agonists of the hypoxia (HIF-1) signaling pathway - cell viability counter screen (AID 1224844; calls by dose curve; also: nearly all actives have a fitted effect of over 50% in size; also: potency is read from the fitted curve at half-maximal effect)
Procedure, shortened: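 Cells (HRE-bla ME-180, 2,000 per well) sat 5 hrs at 37C, got compound for 17 hrs, were read for CCF4-AM FRET, and were finally lysed with CellTiter-Glo for a 30 min room-temperature luminescence read.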

[20] = qHTS assay to identify small molecule agonists of the hypoxia (HIF-1) signaling pathway (AID 1224846; active = well fitted activation curve with a large enough effect in the signal ratio in the repeat runs, not every such curve was filed as active; the % refers to the signal ratio)
Procedure, shortened: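 A low-serum medium (0.5% dialyzed FBS) holding 2,000 HRE-bla ME-180 cells per well is preincubated for 5 hrs, dosed with compounds by pintool, and kept a further 17 hrs at 37C, 5% CO2 before CCF4-AM FRET detection of beta-lactamase.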
% is scaled to controls: 0 for no effect and ±100 for the full control effect.

Chain of Luciferin 4-monooxygenase (Photinus pyralis) (P08659 whole entry, looked up): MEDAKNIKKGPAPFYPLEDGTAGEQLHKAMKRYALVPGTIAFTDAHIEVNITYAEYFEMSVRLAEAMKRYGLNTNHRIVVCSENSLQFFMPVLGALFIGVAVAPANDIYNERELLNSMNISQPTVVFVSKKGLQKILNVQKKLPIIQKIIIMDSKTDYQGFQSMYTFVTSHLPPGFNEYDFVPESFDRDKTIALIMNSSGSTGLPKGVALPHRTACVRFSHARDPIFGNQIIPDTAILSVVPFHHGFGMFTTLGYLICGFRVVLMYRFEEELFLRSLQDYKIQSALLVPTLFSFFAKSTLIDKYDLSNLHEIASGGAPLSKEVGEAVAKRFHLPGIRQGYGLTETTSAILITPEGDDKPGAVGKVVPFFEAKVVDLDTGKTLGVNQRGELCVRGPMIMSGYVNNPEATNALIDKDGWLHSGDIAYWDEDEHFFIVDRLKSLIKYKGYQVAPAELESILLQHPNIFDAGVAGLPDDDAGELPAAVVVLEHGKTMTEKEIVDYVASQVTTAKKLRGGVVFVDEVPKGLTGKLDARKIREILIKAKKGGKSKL
Chain of Thyrotropin receptor (Homo sapiens) (P16473 whole entry, looked up): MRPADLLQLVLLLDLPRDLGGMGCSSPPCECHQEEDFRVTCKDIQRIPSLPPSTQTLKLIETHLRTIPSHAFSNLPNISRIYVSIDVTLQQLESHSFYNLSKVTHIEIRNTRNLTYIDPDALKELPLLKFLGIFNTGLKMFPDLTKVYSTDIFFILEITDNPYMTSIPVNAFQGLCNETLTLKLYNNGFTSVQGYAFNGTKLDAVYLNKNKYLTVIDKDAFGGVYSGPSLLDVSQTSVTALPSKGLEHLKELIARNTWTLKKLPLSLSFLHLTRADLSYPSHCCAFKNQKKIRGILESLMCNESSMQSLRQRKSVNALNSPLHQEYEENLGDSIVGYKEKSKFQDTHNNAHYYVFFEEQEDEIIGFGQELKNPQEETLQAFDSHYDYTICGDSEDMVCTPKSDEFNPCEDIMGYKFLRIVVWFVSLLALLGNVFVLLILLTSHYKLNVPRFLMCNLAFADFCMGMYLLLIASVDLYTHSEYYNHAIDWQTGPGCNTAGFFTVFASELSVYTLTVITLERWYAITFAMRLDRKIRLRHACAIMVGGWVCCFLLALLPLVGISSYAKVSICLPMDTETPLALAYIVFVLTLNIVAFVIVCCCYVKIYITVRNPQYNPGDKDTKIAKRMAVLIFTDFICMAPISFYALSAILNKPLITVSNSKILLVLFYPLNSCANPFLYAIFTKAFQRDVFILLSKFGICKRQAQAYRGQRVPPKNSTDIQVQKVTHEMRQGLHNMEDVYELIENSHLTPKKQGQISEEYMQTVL
Chain of Nuclear receptor subfamily 1 group I member 3 (Homo sapiens) (Q14994 whole entry, looked up): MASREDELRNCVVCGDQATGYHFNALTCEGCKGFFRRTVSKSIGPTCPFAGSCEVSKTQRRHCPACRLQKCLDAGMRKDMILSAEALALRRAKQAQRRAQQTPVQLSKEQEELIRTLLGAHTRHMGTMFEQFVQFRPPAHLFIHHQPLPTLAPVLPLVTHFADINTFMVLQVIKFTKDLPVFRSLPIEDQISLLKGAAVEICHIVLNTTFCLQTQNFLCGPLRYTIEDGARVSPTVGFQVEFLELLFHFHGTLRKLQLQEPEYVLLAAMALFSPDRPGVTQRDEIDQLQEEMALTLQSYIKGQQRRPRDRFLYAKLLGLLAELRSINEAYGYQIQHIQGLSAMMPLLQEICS

CC(=O)Oc1ccc(C2(c3ccc(OC(C)=O)cc3)C(=O)Nc3ccccc32)cc1
inactive: Potency [1] | Potency [2] | Potency [3] | Potency [5] | Potency [6] | Potency [7] | Potency [8] | Potency [9] | Potency [10] | Potency [11] | activity change, positive = activation [12] -9.03% [at 42.5 µM] | Potency [13] | Potency [14] | Potency [15] | Potency [16] | Potency [17]
active: Potency [4] 0.168 µM

O=C1Nc2ccc(Cl)cc2[C@@](C#CC2CC2)(C(F)(F)F)O1
inactive: Potency [1] | Potency [2] | Potency [3] | Potency [4] | Potency [5] | Potency [18] | Potency [9]
active: Potency [14] 23.9 µM

CCCCCCCOC(=O)c1ccc(O)cc1
inactive and 24.5 µM (active): Potency [17]
active: Potency [1] 71 µM | Potency [19] 55 µM | Potency [10] 101 µM | Potency [14] 24.6 µM and 21.9 µM
inactive: Potency [2] | Potency [3] | Potency [4] | Potency [5] | Potency [18] | Potency [9] | Potency [13] | Potency [15] | Potency [16]

CC(=O)C=O
inactive: Potency [1] | Potency [2] | Potency [3] | Potency [4] | Potency [5] | Potency [18] | Potency [19] | Potency [9] | outcome [20] | Potency [10] | Potency [14] | Potency [15] | Potency [16] | Potency [17]

C[C@]12CC[C@H]3C(=CCc4cc(O)ccc43)[C@@H]1CCC2=O
active: Potency [1] 35.6 µM | Potency [5] 27.3 µM | Potency [19] 38.9 µM | Potency [10] 101 µM | Potency [11] 61.1 µM | Potency [14] 49 µM
inactive: Potency [2] | Potency [3] | Potency [4] | Potency [6] | Potency [9] | outcome [20] | activity change, positive = activation [12] -51.5% | Potency [15] | Potency [17]

CCN(CC)CCSC(=O)C(c1ccccc1)c1ccccc1
inactive: Potency [1] | Potency [2] | Potency [3] | Potency [4] | Potency [5] | Potency [18] | Potency [8] | Potency [19] | outcome [20] | Potency [13] | Potency [14] | Potency [16]

CCOC(=O)CN
inactive: Potency [1] | Potency [2] | Potency [3] | Potency [4] | Potency [5] | Potency [18] | Potency [8] | Potency [9] | outcome [20] | Potency [10] | Potency [13] | Potency [14] | Potency [15] | Potency [17]

Oc1cc2ccccc2cc1O
inactive: Potency [1] | Potency [2] | Potency [3] | Potency [4] | Potency [5] | Potency [18] | Potency [8] | outcome [20] | Potency [10] | Potency [15] | Potency [16]

CCCCCCCCCCCC(=O)N(CC)CC
active: Potency [5] 54.5 µM
inactive: Potency [1] | Potency [2] | Potency [3] | Potency [4] | Potency [18] | Potency [8] | Potency [9] | Potency [14] | Potency [15] | Potency [16] | Potency [17]

CC(C)(C)c1cc(CCC(=O)NCCCCCCNC(=O)CCc2cc(C(C)(C)C)c(O)c(C(C)(C)C)c2)cc(C(C)(C)C)c1O
inactive: Potency [1] | Potency [2] | Potency [3] | Potency [5] | Potency [18] | Potency [8] | Potency [19] | Potency [9] | outcome [20] | Potency [10] | Potency [16] | Potency [17]
active: Potency [4] 1.93 µM

Cc1cccc(C)c1NC(=O)CN1CCN(CCCC(c2ccc(F)cc2)c2ccc(F)cc2)CC1
active: Potency [2] 23.7 µM | Potency [3] 23.7 µM | Potency [13] 23.9 µM | Potency [14] 9.52 µM | Potency [16] 23.9 µM | Potency [17] 21.3 µM
inactive: Potency [1] | Potency [4] | Potency [5] | Potency [18] | Potency [8]

CC[N+](CC)(CC)Cc1ccccc1
inactive: Potency [1] | Potency [2] | Potency [3] | Potency [4] | Potency [5] | Potency [7] | Potency [9] | outcome [20] | Potency [10] | Potency [11] | activity change, positive = activation [12] -4.7% | Potency [14] | Potency [15] | Potency [17]

CCC1(c2cnc[nH]2)Cc2ccccc2C1
inactive: Potency [1] | Potency [2] | Potency [3] | Potency [4] | Potency [5] | Potency [18] | Potency [19] | Potency [9] | Potency [10] | Potency [13] | Potency [14] | Potency [16] | Potency [17]

CC(C)C(=O)OCc1ccccc1
inactive: Potency [1] | Potency [2] | Potency [3] | Potency [4] | Potency [5] | Potency [18] | Potency [8] | Potency [19] | outcome [20] | Potency [10] | Potency [15] | Potency [16]

Cc1ccc(-n2[nH]c(C)c(N=Nc3cccc(-c4cccc(C(=O)O)c4)c3O)c2=O)cc1C
active: Potency [1] 38.9 µM | Potency [19] 6.74 µM | Potency [14] 23.9 µM
inactive: Potency [2] | Potency [3] | Potency [4] | Potency [5] | Potency [8] | Potency [10] | Potency [15] | Potency [16] | Potency [17]

CCCCCCCC/C=C\CCCCCCCC(=O)OCCOC(=O)CCCCCCC/C=C\CCCCCCCC
inactive: Potency [1] | Potency [2] | Potency [3] | Potency [5] | Potency [18] | Potency [8] | Potency [19] | Potency [9] | outcome [20] | Potency [10] | Potency [13] | Potency [14] | Potency [15] | Potency [17]

O=CC1CC1
inactive: Potency [1] | Potency [2] | Potency [3] | Potency [5] | Potency [18] | Potency [8] | Potency [19] | Potency [9] | outcome [20] | Potency [10] | Potency [13] | Potency [14] | Potency [15] | Potency [16] | Potency [17]
